An excerpt weighted towards active compounds, which were near 3.2% of everything screened.
Mtb bLac sens: beta-lactam sensitization of Mtb H37Rv. M. tuberculosis H37Rv growth with meropenem, percent inhibition. 330,000 tested, 0.27% active. AID 434955. inhibition, % at 25 µM; call rule not given here;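 further: growth measured after seven days incubation then overnight dye step; 0% = bacteria only wells and 100% = bacteria with antibiotic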
GDH-TPI counter: inhibits GDH-TPI coupling enzymes, artifact for Mtb FBA screen; inhibition, % at 4.8 µM; AID 588335; GDH-TPI coupled enzyme counterscreen, NADH absorbance; 360,000 tested, 1.2% active; in the data active means inhibition above about 30%;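 further: 0% = DMSO wells and 100% = wells lacking the enzyme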
Mtb FBA inh: inhibitors of M. tuberculosis fructose-bisphosphate aldolase; P9WQA3; purified M. tuberculosis FBA, fluorescence read-out; 360,000 tested, 2.3% active; AID 588726; inhibition, % at 1 µM; in the data active means inhibition above about 27%;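 further: 0% = vehicle and 100% = reference inhibitor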
Mtb UGM inh: inhibitors of M. tuberculosis UDP-galactopyranose mutase. 320,000 tested, 0.06% active. P9WIQ1. inhibition, % at 10 µM. purified UGM, fluorescence polarization probe displacement; in the data active means inhibition above about 10%, passing the limit was not always enough; inconclusive means no clear call, values can overlap the other calls
Rv3671c protease: inhibits the M. tuberculosis serine protease Rv3671c; P9WHR9; inhibition, % at 5.96 µM; 320,000 tested, 0.048% active; in the data active means inhibition above about 38%;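 further: extracellular domain of Rv3671c used as enzyme; 0% = enzyme with DMSO and 100% = no enzyme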
Target sequence (P9WHR9 whole entry, looked up, the tested form may be a part): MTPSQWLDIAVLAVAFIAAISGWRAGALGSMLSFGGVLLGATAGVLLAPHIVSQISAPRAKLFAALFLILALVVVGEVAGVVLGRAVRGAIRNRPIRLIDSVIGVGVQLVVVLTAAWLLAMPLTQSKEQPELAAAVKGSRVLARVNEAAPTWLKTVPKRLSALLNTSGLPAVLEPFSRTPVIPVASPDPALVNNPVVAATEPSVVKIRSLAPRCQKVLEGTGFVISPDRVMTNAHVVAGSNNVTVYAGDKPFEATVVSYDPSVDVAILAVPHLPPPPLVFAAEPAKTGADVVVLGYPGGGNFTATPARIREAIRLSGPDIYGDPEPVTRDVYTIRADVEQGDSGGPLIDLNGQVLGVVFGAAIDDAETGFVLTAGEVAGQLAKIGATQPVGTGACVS
PriA SSB inh: inhibitors of Klebsiella pneumoniae PriA binding to SSB C-terminal tail | AlphaScreen SSBct-PriA binding, biotinylated peptide | inhibition, % at 33 µM | 430,000 tested, 0.6% active | AID 1272365; in the data active means inhibition mostly above about 37%, no sharp cut-off; inactive means mostly below about 20%;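 further: plate controls were negative control peptide for no effect and reference peptide for full effect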
An asterisk follows results filed as active; i = inactive; ? = inconclusive; . = no result shown; + = active, no number; ! = a repeat was not active.

SMILES | Mtb bLac sens | GDH-TPI counter | Mtb FBA inh | Mtb UGM inh | Rv3671c protease | PriA SSB inh
Cc1c(/C=N/Nc2ccc(C(=O)O)cc2)c2ccccc2n1C | 2 | 41* | 4 | -3 | 4 | i
O=C(O)C1CS(=O)(=O)CN1C(=O)c1ccco1 (stereo not given) | . | . | . | . | . | 0
CCNC(=S)N/N=C/c1cn(Cc2ccc(F)cc2)c2ccccc12 | 6 | 22 | -1 | 0 | 10 | .
COc1cc2cc(C(=O)N3CCN(Cc4ccc5c(c4)OCO5)CC3)c(=O)oc2cc1OC | -5 | 17 | + | 0 | 2 | -6
C=CCNC(=S)Nc1sc2c(c1C(=O)OCC)CC(C(C)C)OC2 (stereo not given) | 5 | 32* | 1 | . | 0 | 60*
CCOc1cccc(/C=N/NC(=O)c2cccnc2)c1O | 52 | 31* | -4 | 0 | 3 | .
CCOc1ccc2c(c1)c(N=NC(=N)N)c(O)n2C | 3 | 17 | -7 | -2 | 3 | 6
CCCN1CCCc2cc(CCNS(=O)(=O)c3ccc(C)cc3C)ccc21 | . | . | . | . | . | 41*
CN(C)CC(C)(C)CN=Cc1c(O)[nH]c2ccccc12 | -8 | 35* | 1 | -1 | -2 | 4
COc1ccc(-c2nc3cnccn3c2NCc2ccccc2)cc1SC1CCCCC1 | 57 | -8 | 20 | -2 | -3 | -5
COc1ccc(/C(O)=C2\C(=O)C(=O)N(Cc3ccco3)C2c2cc(OC)ccc2OC)cc1 (stereo not given) | 4 | 40* | 0 | 1 | 3 | .
CN(c1ccc(Cl)cc1)c1cc(=O)n(C)c2ccccc12 | 45 | 18 | 7 | -2 | 0 | -22
Cc1ccc(CNC(=O)C2CCCN(S(=O)(=O)c3c(C)noc3/C=C/N(C)C)C2)cc1 (stereo not given) | -4 | 52* | 2 | 1 | -8 | -6
CC(=O)C(C(=N)N1CCN(c2cccc(Cl)c2)CC1)=C(C)O | . | . | . | . | . | -1
Cc1c(NC(=S)N/N=C/C=C/c2ccccc2)c(=O)n(-c2ccccc2)n1C | 8 | 62* | 0 | 1 | 8 | .
Cc1cc(=O)oc2c(CN3CCCC3)c(O)c(Cl)cc12 | ? | 6 | + | 2 | 1 | 1
Cc1cc(C)c2nc(N(CCCN(C)C)C(=O)c3ccc4c(c3)CCCC4)sc2c1 | 100 | . | . | -1 | 12 | 43*
CCOc1ccc(C(=O)NN=Cc2cccc3cccnc23)cc1 | . | . | . | . | . | 89*
OCc1ccccc1-c1cccc2nccn12 | . | 13 | 15 | . | . | .
COc1ccc(-c2cc(=O)c3cc(O)ccc3o2)cc1 | 1 | 29 | 1 | -1 | -6 | 5
Cc1c(Cl)c([N+](=O)[O-])nn1Cc1ccc(C(=O)NN=Cc2cc(Cl)ccc2O)o1 | . | . | . | . | . | 19
O=C(Nc1nc(-c2ccccn2)cs1)c1ccc(F)cc1 | . | . | . | . | . | 107*
CCC(=O)/C=C1\Sc2ccc(OC)cc2N1CC | ? | 31* | 0 | 3 | -1 | -2
COc1ccc(OC)c2sc(N(Cc3ccco3)C(=O)c3cc(C)on3)nc12 | . | . | . | . | . | -19
CCc1ccc2oc(-c3ccc(OC)cc3)cc(=Nc3cccc(C(=O)O)c3)c2c1 | 15 | 22 | + | 1 | -5 | -6
SMILES | Mtb bLac sens | GDH-TPI counter | Mtb FBA inh | Mtb UGM inh | Rv3671c protease | PriA SSB inh
CC1(C)Cc2c(sc3ncnc(N)c23)CO1 | -3 | -12 | 2 | -2 | 2 | 6
CCOC(=O)c1cccc(NC(=O)Cn2cnc3c(sc4nc(C)cc(C)c43)c2=O)c1 | . | . | . | . | . | -7
O=C(CN1CCOCC1)NN=Cc1ccco1 | . | . | . | . | . | -7
COc1ccc(NC2CCCN(Cc3cccc4cnccc34)C2)cc1 (stereo not given) | 2 | 15 | 2 | -1 | 2 | 16
CCN(CC(=O)Nc1ccc(NC(C)=O)cc1)C(=O)/C=C/c1ccc(C)o1 | 1 | 35* | 1 | 3 | 9 | 4
CC(C)(C)c1ccc(/C=N/Nc2cccc(C(=O)O)c2)cc1 | -2 | 2 | -2 | 1 | -3 | .
CCC(=O)Nc1ccc(SCC(=O)Nc2ccc(C)c(F)c2)nn1 | . | . | . | . | . | -16
Cc1cc(F)ccc1NC(=O)CN1CCC(c2nc(-c3ccccc3Cl)no2)CC1 | . | . | . | . | . | -5
COc1ccc(C2Nc3cc(OC)ccc3-n3cccc32)cc1 (stereo not given) | 48 | 34* | 9 | 3 | -2 | -51
CN(C)CCNC(=O)c1cccc2nc3cccc(F)c3nc12 | . | 21 | 5 | . | . | -2
Cc1c(Cc2ccc(Cl)cc2)c(NCCCN2CCOCC2)n2c(nc3ccccc32)c1C#N | . | . | . | . | . | -11
COc1ccc2c(c1)c(=O)oc1cc(OCC(=O)N3CCC(C)CC3)ccc12 | -5 | 18 | 21 | 1 | -9 | -7
O=C(Nc1ccccc1F)C1CCCCN1S(=O)(=O)c1cccs1 (stereo not given) | . | . | . | . | . | -20
Oc1ccccc1-c1cnc2cccnn12 | . | 15 | -1 | . | . | .
Cc1cc(-c2ccccc2)c2c3c(cn2n1)c(=O)n(C)c(=O)n3C | -10 | 3 | 1 | 2 | 5 | 9
CCOc1cc(C(=O)N2CCC(CC3CC(c4cccc(Br)c4)=NO3)(C(=O)NCC3CCCCC3)CC2)cc(OCC)c1OCC (stereo not given) | 1 | 17 | 5 | -3 | -12 | -4
Cc1ccc2c(c1)[C@@H]1CN(C)CC[C@@H]1N2S(=O)(=O)c1ccc([N+](=O)[O-])cc1 | -3 | 14 | -1 | -4 | 2 | 13
CCC(C(=O)NCCn1ncc2c(=O)n(Cc3ccccc3C)cnc21)c1ccccc1 (stereo not given) | . | . | . | . | . | -2
O=C(/C=C/c1cccs1)NC(=S)Nc1ccc(C(=O)O)cc1 | 24 | 74* | 1 | 2 | -9 | -16
COc1ccc(/C=C/C(=O)NC(=S)Nc2ccc(S(=O)(=O)Nc3ccc(OC)nn3)cc2)cc1 | -1 | 39* | 0 | -2 | -14 | 22
CCN(CC)S(=O)(=O)c1ccc(C(=O)Nc2nnc(NC(=S)Nc3ccccc3)s2)cc1 | -2 | 41* | 0 | 1 | -66 | 1
O=[N+]([O-])c1cc(F)c(N2CCCC2)cc1N1CCc2ccccc2C1 | . | . | . | . | . | 33
O=c1c2ccccc2nc(/C=C/c2ccc(O)c(O)c2)n1-c1ccccc1 | 4 | 43* | -6 | 0 | -27 | -5
COc1ccc(N2CCN(C(=O)c3ccc(Cn4nc(C)c([N+](=O)[O-])c4C)o3)CC2)cc1 | . | 4 | 2 | . | . | 48*
O=C(NCCc1ccccc1)c1ccc(=O)oc1 | -2 | 75* | 1 | 0 | -6 | -28
SMILES | Mtb bLac sens | GDH-TPI counter | Mtb FBA inh | Mtb UGM inh | Rv3671c protease | PriA SSB inh
O=[N+]([O-])c1cc([N+](=O)[O-])c(N2CCCCCC2)cc1NCCO | 40 | 34* | -6 | 1 | 0 | 12
Cc1c(C2C(C#N)=C(N)N(c3ccccc3C#N)C3=C2C(=O)CCC3)cnn1C (stereo not given) | 1 | 17 | -2 | 1 | 0 | 38*
Cc1ccc(-c2nc3cc(N)ccc3o2)cc1 | 19 | 20 | 11 | 1 | -2 | -6
Cc1ccsc1/C=N/NC(=O)c1nnn(-c2nonc2N)c1C | -7 | 31* | 1 | 4 | -13 | .
O=C(NCCCN1CCCC1=O)c1cc(-c2ccc3c(c2)OCO3)nc2ccccc12 | 0 | 34* | 6 | -2 | -9 | -17
O=c1nccc(N/N=C/c2ccccc2O)[nH]1 | 98 | 38* | 2 | 0 | . | .
CN(C)CCCNC(=O)/C(=C/c1ccc(-c2ccc([N+](=O)[O-])cc2)o1)NC(=O)c1ccccc1 | -2 | 31* | -4 | -1 | 3 | -15
Cc1nc(/C=C\C(=O)O)c2cc(C)oc2n1 | -6 | 8 | + | 3 | 4 | -10
